Measurements from PubChem BioAssay (NCATS).
Records with an inconclusive call do not appear. Where a call stands in place of a potency, no number is given. Calls of active or inactive are those of the source. Calls follow the shape of the dose curve; as a rule, active = well fitted cell-killing curve with a large enough effect; inconclusive = small, poorly fitted or top-dose-only effect; inactive = no such curve, though single readings can be large or run the other way.

Test: qHTS of pediatric cancer cell lines to identify multiple opportunities for drug repurposing: Primary screen for MG 63 (6-TG R) cells (AID 1347105); also: nearly all actives have a fitted effect of over 50% in size
Conditions: MG 63 (6-TG R) viability, CellTiter-Glo, 48 h; series mostly up to 46 µM
Description: Drug repurposing or repositioning has been offered as a strategy for drug development in oncology programs. This approach has special potential for childhood cancers and other rare or orphan diseases, where the expected return on new drug development has been a disincentive to pharmaceuticals. […] In this project we exploit the poly-pharmacology of drugs to discover new indications via phenotypic screening of a panel of 19 well-characterized cell lines derived from solid tumors seen in children and adolescents. The goal is to identify approved drugs with previously unrecognized anticancer properties that has the potential to reveal new mechanisms and biological processes involved in carcinogenesis or drug resistance. We employed a titration-based paradigm (quantitative high-throughput screening or qHTS), where all compounds were tested at multiple concentrations for their effect on cell viability. Concentration-response curves (CRCs) were derived directly from the primary screen, and both potency and efficacy values were used to identify compounds with robust bioactivity profiles. We screened the NIH Chemical Genomics Center (NCGC) Pharmaceutical Collection (NPC) and Mechanism Interrogation Plate (MIPE) small molecule collections of approved and investigational compounds against these cell lines; and measured metabolically active cells after 48 hours of compound treatment as a proxy for cell viability. […] Assay Submitter: Nathalia J. Martinez, National Center for Advancing Translational Sciences, National Institutes of Health, Rockville, MD, USA; email: natalia.martinez@nih.gov Shen, M et al. Quantitative high-throughput phenotypic screening of pediatric cancer cell lines identifies multiple opportunities for drug repurposing. Oncotarget 2017 Dec 19;9(4):4758-4772. PMID 29435139.
The cells were obtained from University of North Carolina (UNC), Pediatric Preclinical Testing Program (PPT), and Coriell Institute (CI). qHTS cell viability assay: Cells were assayed in growth media at a density of 500-1,000 cells/well. Five microliters of cells were dispensed into 1,536-well, white, solid-bottom, TC-treated plates (Greiner Bio One) using a multidrop dispenser and incubated at 37 degrees C, 5% CO2, under a humidified atmosphere for 5 hours. Twenty-three nanoliters of compounds and controls (neutral control DMSO or positive control bortezomib at final concentration of 2.3 µM) were subsequently transferred by Kalypsys pintool. For primary screens, the MIPE collection was tested at 11-point dilutions (final concentrations range from 0.78 nM to 46 µM) and the NPC collection at 8-point dilutions (final concentrations range from 0.59 nM to 46 µM). Compounds tested in follow-up screens were assayed at 11-point dilutions. Cells were incubated for 48 hours, followed by addition of 3 µL of CellTiter-Glo (Promega). After a 15 min incubation at room temperature, samples were analyzed for luminescence intensity using a ViewLux High-throughput CCD imager equipped with clear filters.
Potency is read from the fitted curve at half-maximal effect.

SMILES	Potency
ClCCN1CCCC1	inactive
C[C@](O)(CS(=O)(=O)c1ccc(F)cc1)C(=O)Nc1ccc(C#N)c(C(F)(F)F)c1	1180 nM (active)
CN1C(=O)CCS(=O)(=O)C1c1ccc(Cl)cc1 (stereo not given)	inactive
Nc1ccccc1	inactive
CC(C)N(CCC(C(N)=O)(c1ccccc1)c1ccccn1)C(C)C (stereo not given)	inactive
C[C@]12CC[C@H]3[C@@H](CCC4=CC(=O)CC[C@@H]43)[C@@H]1CC[C@@H]2OC(=O)CCc1ccco1	inactive
COc1cc(CC(C)N)cc(OC)c1OC (stereo not given)	inactive
COc1ccc2c3c1O[C@H]1[C@H](O)CC[C@H]4[C@@H](C2)N(C)CC[C@@]341	inactive
CC(C)(N)Cc1ccccc1Cl	inactive
Nc1nc(N)nc(NC2CC2)n1	inactive
CCOP(=S)(OCC)Oc1ccc2c(C)c(Cl)c(=O)oc2c1	inactive
COc1cc(OC)c(OC)cc1C=O	inactive
O=C1OC(c2ccc(O)c(S(=O)(=O)O)c2)(c2ccc(O)c(S(=O)(=O)O)c2)c2c(Br)c(Br)c(Br)c(Br)c21	inactive
C[C@]12CCC(=O)C=C1CC[C@@H]1[C@@H]2CC[C@]2(C)C(=O)CC[C@@H]12	inactive
CCCCC/C=C\C/C=C\C/C=C\C/C=C\CCCC(=O)NCC(=O)O	inactive
CN1CCC(O)(c2ccc(F)cc2)C(C(=O)c2ccc(F)cc2)C1 (stereo not given)	inactive
CNC(C)(C)Cc1ccccc1	inactive
C#C[C@]1(O)CC[C@H]2[C@@H]3CCC4=CC(=O)CC[C@]4(C)[C@H]3CC[C@@]21C	inactive
C[C@]12Cc3cn[nH]c3C[C@@H]1CC[C@@H]1[C@@H]2CC[C@@]2(C)[C@H]1CC[C@]2(C)O	inactive
C[C@]12CC[C@H]3[C@@H](CCC4=CC(=O)CC[C@@H]43)[C@@H]1CC[C@@H]2OC(=O)CCC1CCCCC1	inactive

SMILES	Potency
COP(=S)(OC)Oc1cc(Cl)c(Cl)cc1Cl	inactive
COc1c2c(cc3c1OCO3)CCN(C)C2	inactive
CC(=O)OCC1=C(C(=O)O)N2C(=O)[C@@H](N)[C@H]2SC1	inactive
CN(C)CCc1c[nH]c2cccc(OP(=O)(O)O)c12	inactive
CCN[C@H](C)Cc1cccc(C(F)(F)F)c1	inactive
O=C(CCCN1CCC2(CC1)C(=O)NCN2c1ccccc1)c1ccc(F)cc1	inactive
COP(=S)(OC)SCN1C(=O)c2ccccc2C1=O	inactive
COP(=S)(OC)Oc1ccc(SC)c(C)c1	inactive
CCN[C@@H](C)Cc1cccc(C(F)(F)F)c1	inactive
CN1C(=O)COc2c(C(=O)NC3CN4CCC3CC4)cc(Cl)cc21 (stereo not given)	inactive
CN1CC[C@]23c4c5ccc(O)c4O[C@H]2[C@@H](O)CC[C@H]3[C@H]1C5	inactive
c1ccc(CN2CCNCC2)cc1	inactive
CCN(CC)CCc1c[nH]c2ccccc12	inactive
CC(NC(C)(C)C)C(=O)c1cccc(Cl)c1 (stereo not given)	inactive
CC(=O)NC1CCSC1=O (stereo not given)	inactive
CCOC(=O)CC(SP(=S)(OC)OC)C(=O)OCC (stereo not given)	inactive
CCC(CC)(CNC(=O)CCCO)c1cccc(OC)c1	inactive
Nc1ccc([As](=O)(O)O)cc1	inactive
C[C@]12CC[C@@H]3c4ccc(OC(=O)N(CCCl)CCCl)cc4CC[C@H]3[C@@H]1CC[C@@H]2OP(=O)(O)O	inactive
CCC1(c2ccccc2)C(=O)N(COC)C(=O)N(COC)C1=O	inactive
